Test results: PubChem BioAssay (Tox21)
Records with an inconclusive call do not appear. Values without a mark were called inactive. Active and inactive are the calls of the source. Calls follow the shape of the dose curve; as a rule, active = well fitted cell-killing curve with a large enough effect in the repeat runs; inconclusive = weak or mixed curves, or effect the other way; inactive = flat fitted curve, though single readings scatter.

assay: cAMP Responsive Elements (CRE) small molecule antagonists, cell-based qHTS assay: qHTS cell viability counter screen (AID 2060913); details: CRE-bla HEK293T viability, CellTiter-Glo luminescence, 5 h; series mostly up to 92.4 µM; viability change, negative = cytotoxic: at the top concentration; also: nearly all actives have a fitted effect of over 40% in size
How it was run: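 Viability of NKH477-stimulated (0.25 uM final) CRE-bla HEK293T cells is measured by CellTiter-Glo luminescence following 3 hrs compound exposure at 37 C.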
% is scaled to controls: 0 for no effect and ±100 for the full control effect; potency is read from the fitted curve at half-maximal effect.

SMILES	viability change, negative = cytotoxic	Potency
CC/C=C\CCOC(C)=O	-0.105%	
CN(C)CCN(C)CCN(C)C	3.24%	
OCc1c[nH]c2ccccc12	6.95%	
Nc1ccn([C@@H]2O[C@H](CO)[C@@H](O)[C@@H]2O)c(=O)n1	1.43%	
CCC(C)(C)c1ccc(CC(C)CN2C[C@@H](C)O[C@@H](C)C2)cc1 (stereo not given in full)	1.32% [at 42.5 µM]	
O=C1c2c(O)cccc2Cc2cccc(O)c21		inactive
CCOC(=O)C1=C(C)NC(C)=C(C(=O)OC)C1c1cccc([N+](=O)[O-])c1 (stereo not given)	9.09% [at 42.5 µM]	
C[N+]1(CC2COC(c3ccccc3)(c3ccccc3)O2)CCCCC1 (stereo not given)	0.835% [at 18.9 µM]	
CCCCOCCOCCOCCO		inactive
CCC(=O)OCCc1ccccc1	-6.32%	
COC(=O)Nc1nc2ccc(C(=O)c3ccccc3)cc2[nH]1	-2.16% [at 42.5 µM]	
CC(=O)Oc1ccc(C2(c3ccc(OC(C)=O)cc3)Oc3ccccc3NC2=O)cc1	7.57% [at 42.5 µM]	
O=C(Oc1ccccc1)Oc1ccccc1	-10.4%	
CC(C)CCCC(C)CCO (stereo not given)	6.16%	
O=c1[nH]c2ccccc2n1CCCN1CCN(C(c2ccccc2)c2ccccc2)CC1	-1.01% [at 42.5 µM]	
COC(=O)CCc1ccc(OCC(O)CNC(C)C)cc1 (stereo not given)	2.4% [at 42.5 µM]	
Cc1c(F)c(N2CCNC(C)C2)cc2c1c(=O)c(C(=O)O)cn2C1CC1 (stereo not given)	5.97% [at 42.5 µM]	
O=C(C1CCCCC1)N1CC(=O)N2CCCc3ccccc3C2C1 (stereo not given)	-2.51% [at 42.5 µM]	
CC(=O)C1C(=O)C=C(C)OC1=O (stereo not given)	1.58%	
CC=C(Cl)Cl	4.8%	

SMILES	viability change, negative = cytotoxic	Potency
CC1=C(Br)C(=O)C(Br)=C/C1=C(/c1ccccc1S(=O)(=O)O)c1cc(Br)c(O)c(Br)c1C	-12.3% [at 42.5 µM]	
COc1ccc(C2C(=O)c3ccccc3C2=O)cc1	5.68% [at 42.5 µM]	
Clc1cc(Cl)cc(Cl)c1	8.74%	
CC(C)CCCCCCCOC(=O)CCCCC(=O)OCCCCCCCC(C)C		inactive
O=C1C=CC(=O)N1c1ccc(Cc2ccc(N3C(=O)C=CC3=O)cc2)cc1		54.5 µM (active)
C=CCOCC(O)CCl (stereo not given)	0.422%	
O=C(c1ccco1)N1CCNCC1	8.59% [at 42.5 µM]	
CN1CCN(CCC(=O)N2c3ccccc3Sc3ccc(C(F)(F)F)cc32)CC1	-12.1% [at 42.5 µM]	
Cn1ccc2cc3c(cc21)CCN3C(=O)Nc1cccnc1	-0.701% [at 18.9 µM]	
CCCCCCCCCCCCC(=O)O	1.88%	
CO[C@@]12[C@H](COC(N)=O)C3=C(C(=O)C(C)=C(N)C3=O)N1C[C@@H]1N[C@@H]12	0.321% [at 42.5 µM]	
C[Si](C)O[Si](C)C	0.249%	
CC/C=C\CCOC(=O)c1ccccc1	-0.512%	
CC(C)(O)c1ccc(CNC(=O)c2cccnc2Oc2ccc(F)cc2)cc1	0.0414%	
O=C(NCN1CCOCC1)c1cnccn1	0.0803% [at 42.5 µM]	
CC(C)(C)NC[C@H](O)COc1nsnc1N1CCOCC1		inactive
CC1=C(O)C(=O)C(C)O1 (stereo not given)	1.35%	
Cc1onc(-c2ccccc2)c1-c1ccc(S(N)(=O)=O)cc1	2.62% [at 42.5 µM]	
CN(C)CCOC(c1ccccc1)c1ccccc1 (tested in a mixture with another compound)	-0.865%	
Cc1ccc2ccc3cccc4ccc1c2c34	-24.3%	
